Shown are actives, neighbours in structure and some others; about 28% of the full set was active somewhere.
Mac1 fbg enh = enhancers of human CD11b/CD18 binding to fibrinogen; activation, % at 10 µM; P05107+P11215; AID 1499; 93,000 tested, 0.07% active; K562 CD11b/CD18 adhesion to fibrinogen, ATPlite luminescence;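 active means 10 µM primary screen giving 50% or more activity, confirmed by 40% or more on retest at that dose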
CYP2C19 inhib = human CYP2C19 inhibition | CYP2C19 Supersomes, luciferin-H EGE luminescence, 30 min | inhibition, % at 5 µM | 96,000 tested, 21% active;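 active means CYP2C19 inhibition above a set limit at 5 µM in the primary screen, cut at about 50% in these data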;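 further: plate controls were negative control wells for no effect and 2.5 mM tranylcypromine positive control for full effect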
CD11b adhes inh = blocks human CD11b/CD18 adhesion to fibrinogen | 93,000 tested, 0.54% active | K562 CD11b/CD18 adhesion to fibrinogen, ATPlite luminescence; Mn2+ added to activate the integrin | inhibition, % at 10 µM;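 active means primary inhibition of 50% or more at 10 µM, then 40% or more on retest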
CYP2C19 activ = activators of human cytochrome P450 2C19; P33261; recombinant CYP2C19, luciferin-H EGE luminescence; stronger effect = higher value; 0 = fully inhibited enzyme, 1 = untreated enzyme; activation factor at 5 µM; 96,000 tested, under 10 active;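 active means activation factor of at least 2 at 5 µM in the primary screen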;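 further: 0 = wells with 2.5 mM tranylcypromine and 1 = vehicle-only wells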
CYP2C9 inh = human CYP2C9 inhibition; P11712; inhibition, % at 5 µM; 96,000 tested, 20% active; CYP2C9 Supersomes, luciferin-H conversion, luminescence;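 active means blocking of liver enzyme CYP2C9 beyond about 50% at 5 µM, limit read from the data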
Target sequence (P11712 whole entry, looked up): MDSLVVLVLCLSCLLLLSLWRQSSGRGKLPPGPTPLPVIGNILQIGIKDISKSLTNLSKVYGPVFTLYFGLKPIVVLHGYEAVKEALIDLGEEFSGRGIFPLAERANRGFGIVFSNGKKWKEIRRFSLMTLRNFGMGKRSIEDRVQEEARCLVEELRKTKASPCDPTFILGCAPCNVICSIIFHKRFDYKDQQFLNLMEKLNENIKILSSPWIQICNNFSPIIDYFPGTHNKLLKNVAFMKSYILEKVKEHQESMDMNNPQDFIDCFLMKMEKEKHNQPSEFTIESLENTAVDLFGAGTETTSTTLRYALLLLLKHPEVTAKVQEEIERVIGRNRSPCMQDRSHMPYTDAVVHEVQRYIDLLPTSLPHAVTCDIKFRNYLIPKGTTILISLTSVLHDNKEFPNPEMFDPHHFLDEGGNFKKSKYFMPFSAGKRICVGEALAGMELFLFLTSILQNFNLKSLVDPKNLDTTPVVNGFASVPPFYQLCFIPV
CYP2C9 activ = CYP2C9 (human) activation; P11712; 96,000 tested, 1.4% active; activation factor at 5 µM; recombinant CYP2C9, luciferin-H conversion, luminescence; stronger effect = higher value; factor 1 = untreated enzyme, 0 = blocked;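 active means activation factor of 2 or more for CYP2C9 at a 5 µM dose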;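 further: 0 = sulfaphenazole-blocked wells and 1 = vehicle-only wells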
* marks the source's active call; other numbers are inactive results; · = not tested or not shown.

SMILES	Mac1 fbg enh	CYP2C19 inhib	CD11b adhes inh	CYP2C19 activ	CYP2C9 inh	CYP2C9 activ
CN(C)c1ccc(P(=O)(OCc2ccccc2)C(O)c2cccnc2)cc1 (stereo not drawn)	-6	48	-4	0.5	58*	0.4
CCn1c(SCC(=O)Nc2cc3oc4ccccc4c3cc2OC)nnc1-c1cccs1	36	41	7	0.6	55*	0.4
Cc1cccc(NC(=O)C2CCCN2S(=O)(=O)c2cccc3cccnc23)c1 (stereo not drawn)	0	27	1	0.7	70*	0.3
CCCCCNc1c(C(=O)OCC)c(=O)[nH]c2ccccc12	0	9	0	0.9	22	0.8
O=C(O)CSCC(=O)Nc1ccc(C2CCCCC2)cc1	-4	3	6	1	64*	0.4
CCCCN1C(=O)Cc2c1nc(N)c1c(N)nc(N(CCC)CCC)c(C#N)c21	64	-1	-13	1	42	0.6
COc1ccc(CCCc2nnc(SCC(=O)Nc3cccc(C)c3)o2)cc1	0	54*	-5	0.5	64*	0.4
COC(=O)CP(=O)(c1ccccc1)c1ccccc1	-4	-25	-1	1.2	-21	1.2
CCOc1cc(S(=O)(=O)NCc2ccco2)c(OCC)cc1-n1cnnn1	3	31	0	0.7	69*	0.3
N#Cc1cc(C#N)c(N2CCN(c3ccccn3)CC2)nc1N	·	65*	·	0.3	44	0.6
COc1cc(/C=N/NC(N)=O)cc(Br)c1OCc1ccccc1C	14	-16	4	1.2	-4	1
COC(=O)CN(c1ccc(F)cc1)S(=O)(=O)c1ccccc1	5	10	-37	0.9	6	0.9
Cc1noc(C)c1Cn1nc(C(=O)O)c2ccccc2c1=O	3	36	2	0.6	80*	0.2
CCOC(=O)c1[nH]c2ccc(F)cc2c1NC(=O)CN1CCN(C/C=C/c2ccccc2)CC1	-1	52*	31	0.5	59*	0.4
O=C(O)C1CCN(C(=O)NC2CCCCC2)CC1	2	-4	15	1	5	0.9
COc1ccc(-n2ccnc2SCC(=O)Nc2ccc(OC)cc2OC)cc1	·	92*	·	0.1	27	0.7
Cc1cc(C)nc(N2CCCC(C(=O)NCCc3ccccc3F)C2)n1 (stereo not drawn)	-3	21	-13	0.8	-61	1.6
O=C(CCCCn1c(=O)c2ccccc2n(CC(=O)Nc2ccc(F)cc2)c1=O)NCc1ccco1	·	55*	·	0.4	81*	0.2
O=C(CSc1nnc(-c2ccco2)n1Cc1ccco1)N1CCOCC1	0	1	-5	1	1	1
CC(=O)c1cn(CC(=O)NCC2CCCO2)c2ccccc12 (stereo not drawn)	4	17	-3	0.8	-2	1
COc1cc(/C=C2\SC(c3ccc(C)cc3)=NC2=O)cc(OC)c1OC	12	22	-36	0.8	63*	0.4
O=C(NCCc1ccncc1)c1ccccc1F	7	81*	-12	0.2	57*	0.4
COc1cccc(C(=O)NCC2CCCO2)c1 (stereo not drawn)	0	-2	3	1	13	0.9
CCCCCCCCS(=O)c1sc2nc(C)cc(C)c2c1N (stereo not drawn)	-4	88*	44	0.1	79*	0.2
Cc1ccc(NC(=O)CCn2c(=O)oc3ccccc32)c(C)c1	-3	29	13	0.7	5	1
SMILES	Mac1 fbg enh	CYP2C19 inhib	CD11b adhes inh	CYP2C19 activ	CYP2C9 inh	CYP2C9 activ
Cc1ccc(C)c2nc(SCC(=O)N3CCCc4ccccc43)c(C#N)cc12	-1	6	50	0.9	25	0.8
COC(=O)c1cc(NC(=O)CN(c2cccc(OC)c2)S(=O)(=O)c2ccccc2)ccc1Cl	2	·	20	·	·	·
COCCCNc1oc(COc2ccc(Cl)cc2Cl)nc1C#N	-1	99*	3	0	94*	0.1
CC1=C(C(=O)OCc2ccccc2)C(c2cccnc2)n2ncnc2N1 (stereo not drawn)	9	35	-19	0.7	13	0.9
CC(C)c1ccc(N(CC(=O)Nc2ccc(S(=O)(=O)N3CCOCC3)cc2)S(C)(=O)=O)cc1	-2	73*	15	0.3	90*	0.1
CCCCSc1nnc([C@H](CC(C)C)NC(=O)OC(C)(C)C)o1	1	62*	-11	0.4	56*	0.4
O=C(CN(Cc1ccco1)S(=O)(=O)c1ccccc1)N/N=C/c1cccc(O)c1	-2	16	-8	0.8	30	0.7

Bioassay records deposited in PubChem by Sanford-Burnham Center for Chemical Genomics.
